From PubChem
This is a sample that favours compounds with a hit; in the whole collection about 19% have one here.
DT40 TDP1 CPT: DT40-hTDP1 cell growth loss with CPT; chicken DT40 Tdp1-/-;hTDP1 cells + 20 nM CPT, ATP luminescence, 48 h; Potency, µM (titrated, usually from 46.2 µM), for the others: at the highest dose activity change, negative = growth inhibition, hits mostly inhibitors; 12% of 420,000 active; AID 686979; also: potency is read from the fitted curve at half-maximal effect; nearly all actives have a fitted effect of over 55% in size
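Chicken DT40 Tdp1-/- cells stably complemented with human TDP1 were seeded at 400 cells/well in medium containing 20 nM camptothecin, exposed to pin-transferred compounds, and grown at 37 °C for at least 48 hr. Viability was read as ATP luminescence.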
IL1B secr inh: inflammasome signaling inhibition, IL-1 beta readout; THP-1 LPS/ATP IL-1B secretion, AlphaLISA, 16 h; stronger effect = lower value; activity change, % at 57.5 µM; 4.7% of 360,000 active; AID 743279; in the data active = activity change below about -50%; inconclusive = mostly about -30% to -49%
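Secreted IL-1B measured by AlphaLISA bead assay after 16 h compound exposure of THP-1 cells; compounds (final up to 57.5 uM) added 1 h before LPS (250 ng/mL) and ATP (1.25 mM) stimulation; lower signal means less secretion.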
Giardia kill: Giardia lamblia killing; Giardia lamblia trophozoite viability; activity change, % at 7.66 µM, hits read low; 0.15% of 340,000 active; in the data active = activity change below about -80%; inconclusive = between about -30% and that limit;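 also: parasites exposed to compound for two days anaerobically before the ATP read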
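Luminescence from cellular ATP indicates surviving trophozoites (100 cells/well) following 48 hrs anaerobic compound treatment at 37 deg C; signal develops 15-30 min at room temperature.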
ELG1 repair inh: inhibitors of ELG1-dependent DNA repair in HEK293T cells. HEK293T ELG1-luciferase reporter, luminescence, 16 h; DNA damage induced by 5-fluorouridine. Potency, µM (doses to about 46.1 µM), for inactives: at the highest dose activity change, negative = inhibition, usual class: inhibitors. 2.3% of 330,000 active. AID 504467; also: potency is read from the fitted curve at half-maximal effect; nearly all actives have a fitted effect of over 55% in size
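Reporter activity after DNA damage by 5-fluorouridine is monitored. Compound-treated cells incubate 16 hr at 37 °C, then ONE-Glo is added for 30 min before luminescence reading.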
DT40 TDP1 no CPT: qHTS for Inhibitors of human tyrosyl-DNA phosphodiesterase 1 (TDP1): qHTS in cells in absence of CPT; DT40 Tdp1-/- hTDP1 cells, no CPT, ATP luminescence, 48 h; Potency, µM (doses to about 46.2 µM), inactives show at the highest dose activity change, negative = growth inhibition, most hits filed as inhibitors; 15% of 420,000 active; also: potency is read from the fitted curve at half-maximal effect; nearly all actives have a fitted effect of over 55% in size
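Luminescent ATP content (CellTiter-Glo) served as the growth readout. Knockout chicken DT40 cells expressing human TDP1 were exposed to compounds without camptothecin for a minimum 48 hr at 37 °C.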
TDP1 block: inhibitors of human tyrosyl-DNA phosphodiesterase TDP1. Q9NUW8. recombinant TDP1, AlphaScreen DNA substrate cleavage. Potency, µM (highest dose often 130 µM), for inactives: top-dose activity change, negative = inhibition, usual class: inhibitors. 0.28% of 350,000 active; also: potency is read from the fitted curve at half-maximal effect; nearly all actives have a fitted effect of over 40% in size
Target sequence (Q9NUW8 whole entry, looked up): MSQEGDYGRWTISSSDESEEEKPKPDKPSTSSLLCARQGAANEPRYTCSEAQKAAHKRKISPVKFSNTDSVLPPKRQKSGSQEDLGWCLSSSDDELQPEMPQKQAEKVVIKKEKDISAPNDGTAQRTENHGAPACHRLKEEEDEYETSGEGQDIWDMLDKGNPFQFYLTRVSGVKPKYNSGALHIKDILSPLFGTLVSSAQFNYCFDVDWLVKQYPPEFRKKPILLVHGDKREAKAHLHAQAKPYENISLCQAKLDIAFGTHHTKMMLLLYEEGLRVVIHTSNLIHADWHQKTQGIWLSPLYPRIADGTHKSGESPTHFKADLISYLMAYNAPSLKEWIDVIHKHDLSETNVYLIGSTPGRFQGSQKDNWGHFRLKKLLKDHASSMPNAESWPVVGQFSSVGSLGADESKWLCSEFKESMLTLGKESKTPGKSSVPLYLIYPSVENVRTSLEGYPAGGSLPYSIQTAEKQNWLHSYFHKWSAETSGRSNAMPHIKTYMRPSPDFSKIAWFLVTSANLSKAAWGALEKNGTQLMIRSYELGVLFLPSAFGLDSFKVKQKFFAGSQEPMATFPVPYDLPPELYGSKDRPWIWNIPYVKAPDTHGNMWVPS
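E. coli-derived human Tdp1, 1 nM final. Cpd preinc 15 min RT; substrate 15 nM final, 5 min RT; AS bead mix 10 ug/ml final, 10 min RT. Signal loss = tyrosine-FITC cleavage. No-enzyme wells = max signal.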
* hit, by the source's call; u = inconclusive; x = no result given; [ ] = dose if it differs, or a comment. Unless noted, calls follow the shape of the dose curve; as a rule, active = well fitted curve in the direction sought with a large enough effect; inconclusive = small, poorly fitted or top-dose-only effect, or another doubt; inactive = no such curve, though single readings can be large; an effect the other way counts as inactive or inconclusive. % is scaled to controls: 0 for no effect and ±100 for the full control effect.

SMILES	DT40 TDP1 CPT	IL1B secr inh	Giardia kill	ELG1 repair inh	DT40 TDP1 no CPT	TDP1 block
COc1ccc(OCCNC(=O)c2ccccc2OCC(=O)Nc2ccc(NC(C)=O)cc2)cc1	18µM*	3	-21	16µM*	15µM*	0%
COc1cc(OC)c(C(=O)Nc2ccncc2)cc1OC	10%	-60*	-6	-2%	9%	2%
COc1cc(OC)c(C(=O)O/N=C(\N)c2cccc(C)c2)cc1OC	21µM*	-15	2	13%	u	x
Cn1c(=S)[nH]c2cc(C(=O)N3CCN(C(=O)c4ccccc4)CC3)ccc2c1=O	-6%	x	11	x	-23%	x
OC(CNCc1ccccc1)Cn1ccc2ccccc21 (centres undefined)	-19%	-50*	-10	-7%	-8%	0%
Cc1nnc2n(Cc3ccccc3)c(=O)c3c4c(sc3n12)COC(C)(C)C4	-12%	-7	5	-29%	u	-3%
COc1ccccc1NS(=O)(=O)c1cccc(C(=O)NCC(c2cccs2)N(C)C)c1 (centres undefined)	u	10	29	x	-17%	x
CCOc1ccccc1NC(=O)C1CCCN1S(=O)(=O)c1ccc2nc(-c3ccccc3)[nH]c2c1 (centres undefined)	10µM*	x	x	x	6.5µM*	5%
O=C(COc1ccccc1Cl)Nc1ccccc1C(=O)N1CCCCC1	u	-10	-11	u	16µM*	1%
Cc1ccc(-c2noc(CSc3nnc(-c4ccncc4)n3-c3ccc(C)cc3)n2)cc1	21µM*	0	-4	-26%	16µM*	3%
Cc1[nH]c2ccccc2c1C(=O)c1cc(Cc2ccccc2)sc1N	u	-51*	x	x	16µM*	x
CC(=O)Nc1ccc(C(=O)COC(=O)c2ccco2)c(F)c1	29%	-7	9	u	-4%	0%
CCCN(CC(=O)Nc1ccccc1C)C(=O)c1ccc(-c2ccccc2)cc1	-27%	u	-12	-14%	u	5%
COc1cccc(CCNC(=O)C2CCC(=O)N(C3CC3)C2)c1OC (centres undefined)	-5%	11	11	-1%	16%	x
O=C(NCCc1nnc2n1CCN(Cc1ccsc1)CC2)c1ccc(F)cc1	-1%	x	x	x	-7%	x
COc1cc2cc(C#N)c(SCC(=O)N3CCOCC3)nc2cc1OC	-6%	-11	21	-4%	-37%	2%
Cc1ccc(C(C)(O)CS(=O)(=O)Cc2ccccc2)cc1 (centres undefined)	11%	-3	28	u	-11%	x
COc1ccc(C/C(N)=N/n2cnnc2)cc1Cl	3%	9	16	1%	-14%	-1%
Cc1ccc(-n2c(=O)c3oc4ccccc4c3n(Cc3cccc(F)c3)c2=O)cc1C	26µM*	x	x	x	u	0%
CC1SCC(NC(=O)c2cccc(Cl)c2)CS1 (centres undefined)	15µM*	7	5	-6%	12µM*	x
COc1cc(C(=O)NCCCN2CCCC2=O)ccc1OCc1ccc(Cl)cc1Cl	13µM*	-52*	-9	u	18µM*	0%
CCOC(=O)Cc1csc(NC(=O)NC2(C(F)(F)F)Oc3cc(Cl)c(Cl)cc3O2)n1	23µM*	17	12	-28%	u	-9%
CNC(=S)N(Cc1cccs1)Cc1cc2ccc(OC)cc2[nH]c1=O	u	-10	6	u	18µM*	5%
COc1ccc(C)cc1NC(=O)CN1CCN(S(=O)(=O)c2ccc(F)cc2)CC1	u	-9	25	-26%	u	2%
N=C1C(c2nc3ccccc3c(=O)[nH]2)=C(O)CN1CCO	0%	5	2	5%	-3%	3%
SMILES	DT40 TDP1 CPT	IL1B secr inh	Giardia kill	ELG1 repair inh	DT40 TDP1 no CPT	TDP1 block
Cc1cccn2c(=O)nc(SCC(=O)NC3CCCC3)nc12	-13%	1	2	11%	-12%	-8%[0.505 µM]
Cc1c(C)c2ccc(OCC(=O)Nc3ccccn3)c(C)c2oc1=O	u	4	-98*	u	-11%	0%
CC(C)CCn1c(N2CCCC2)nc2c1c(=O)n(C)c(=O)n2C	u	43	17	-6%	21µM*	x
COc1ccc(N(C(=O)c2ccc(Br)o2)C2C=CS(=O)(=O)C2)cc1 (centres undefined)	13µM*	4	-7	1%	13µM*	4%
COc1cnn(-c2ccc(C)cc2)c(=O)c1Br	1%	-4	-2	u	1%	1%
CCCCn1c(NC(=O)CC)c(C#N)c2nc3ccccc3nc21	-2%	15	10	0%	-16%	3%
C=CCn1c(O)c(N=Nc2ccccc2O)c2ccccc21	u	u	-26	-29%	18µM*	5%
CCCCNC(=S)NNC(=O)c1csc2ccccc12	u	-28	3	9%	26µM*	7%
CC(C)(C)c1nc(SCC(=O)Nc2nc3c(s2)CCCC3)c2ccccc2n1	15µM*	-4	6	3%	12µM*	7%
COc1cccc(N2CCN(S(=O)(=O)c3cc4c(cc3Cl)NC(=O)CO4)CC2)c1	9%	14	40	16%	-10%	x
O=C(COC(=O)c1ccc(O)cc1O)Nc1ccc2c(c1)OCCO2	9.2µM*	-6	-8	u	9.2µM*	2%
COC(=O)C1=C(C)NC(C)=C(C(=O)OCCNCc2ccccc2)C1c1cccc([N+](=O)[O-])c1 (centres undefined)	x	x	x	x	x	22%
CC(C)CC(C(=O)NCc1ccc(F)cc1)N1Cc2ccccc2C1=O (centres undefined)	u	x	x	x	u	5%
COc1cccc(C(C)(O)c2nc(-c3ccc(S(C)(=O)=O)cc3)cs2)c1 (centres undefined)	u	-10	x	x	18µM*	x
Clc1ccc2c(ccc[n+]2CCc2ccccc2)c1	-30%	x	x	x	u	x
COCC(=O)Nc1cc(C(=O)N2CCN(C)C(c3ccccc3)C2)c2c(c1)nc(-c1ccncc1)n2C (centres undefined)	-7%	x	x	x	-8%	x
